A number with no mark means an inactive call. Activity calls are given as the source filed them. No stated cut-off is given here; in the data, active means fold change permeability below about 0.7 or above about 1.3; inactive means in between.
Experiment: modulators of brain endothelial barrier permeability, primary screen, cell-based, FITC-avidin fluorescence, HTS (AID 1963498); further: test concentration not given here
Settings: actives lie on both sides

**Q.** For CNC(=O)c1c(F)cccc1Nc1nc(Nc2cc3c(cc2OC)CCN3C(=O)CN(C)C)nc2[nH]ccc12, which fold change permeability is on record?
**A.** 1.6 (active)

**Q.** For NC(=O)C(c1ccccc1)(c1ccccc1)[C@@H]1CCN(CCc2ccc3c(c2)CCO3)C1, which fold change permeability is on record?
**A.** 0.8

**Q.** For O=C(CCNNC(=O)c1ccncc1)NCc1ccccc1, which fold change permeability is on record?
**A.** 0.8

**Q.** With CCCC(CCC)C(=O)O as the compound, how does the fold change permeability read?
**A.** 1.1

**Q.** For O=Nc1c(-c2c(O)[nH]c3cc(Br)ccc23)[nH]c2ccccc12, which fold change permeability is on record?
**A.** 1.2

**Q.** Which fold change permeability does the source give for N#CSCC(=O)c1ccc(O)c(O)c1 here?
**A.** 1.1

**Q.** For CSC(N)=NCCC[C@H](N)C(=O)O, which fold change permeability is on record?
**A.** 0.7 (active)

**Q.** For Nc1nc(Nc2ccccc2)nc2c1ncn2[C@@H]1O[C@H](CO)[C@@H](O)[C@H]1O, which fold change permeability is on record?
**A.** 0.8

**Q.** With O=c1[nH]cnc2[nH]ncc12 as the compound, how does the fold change permeability read?
**A.** 1

**Q.** With COc1ccc(C2(CNC(=O)c3ccc(NC(=O)c4ccco4)cc3)CCOCC2)cc1 as the compound, how does the fold change permeability read?
**A.** 0.7 (active)

**Q.** With NC(N)=S as the compound, how does the fold change permeability read?
**A.** 1.3 (active)

**Q.** With O=C(O)CCCCCCCC(=O)O as the compound, how does the fold change permeability read?
**A.** 1.2

**Q.** For CC(C)=CCC/C(C)=C/CC/C(C)=C/CSc1ccccc1C(=O)O, which fold change permeability is on record?
**A.** 1.4 (active)

**Q.** For Brc1c(NC2=NCCN2)ccc2nccnc12, which fold change permeability is on record?
**A.** 1.6 (active)

**Q.** Which fold change permeability does the source give for CN(C)C(=O)Oc1cccc([N+](C)(C)C)c1 here?
**A.** 0.8

**Q.** Which fold change permeability does the source give for Cc1nc2ccccn2c(=O)c1CCN1CCC(C(=O)c2ccc(F)cc2)CC1 here?
**A.** 1.1

**Q.** Which fold change permeability does the source give for COc1cc2c(cc1OC)C1CC(=O)C(CC(C)C)CN1CC2 (stereo not drawn) here?
**A.** 0.7 (active)

**Q.** For Cc1cc2c(s1)Nc1ccccc1N=C2N1CCN(C)CC1, which fold change permeability is on record?
**A.** 0.7 (active)

**Q.** Which fold change permeability does the source give for CC[C@H](NC(=O)c1c(C)c(-c2ccccc2)nc2ccccc12)c1ccccc1 here?
**A.** 1

**Q.** With CNCCC=C1c2ccccc2CCc2ccccc21 as the compound, how does the fold change permeability read?
**A.** 1

**Q.** With CCN1CCCC1CNC(=O)c1cc(S(N)(=O)=O)ccc1OC (stereo not drawn) as the compound, how does the fold change permeability read?
**A.** 0.7 (active)

**Q.** Which fold change permeability does the source give for CC(N)(C(=O)O)c1ccc(C(=O)O)cc1 (stereo not drawn) here?
**A.** 0.9

**Q.** Which fold change permeability does the source give for CC/C(=N\NC(=O)c1ccnc(NCCCN2CCOCC2)c1)c1ccc(Cl)cc1O here?
**A.** 0.8

**Q.** Which fold change permeability does the source give for NC(N)=NC(N)=Nc1ccccc1 here?
**A.** 0.9

**Q.** Which fold change permeability does the source give for Oc1ccc(-c2nc(-c3ccc(F)cc3)c(-c3ccncc3)[nH]2)cc1 here?
**A.** 1.1

**Q.** With C[C@H]1CC(=O)Nc2cc(C(=O)NCCC3CC3)ccc2N1C(=O)N1CC2CC2C1 (stereo partly drawn) as the compound, how does the fold change permeability read?
**A.** 1.1

**Q.** Which fold change permeability does the source give for CC(C)(C)c1ccc(/C=C/C(=O)Nc2ccc3c(c2)OCCO3)cc1 here?
**A.** 2 (active)

**Q.** Which fold change permeability does the source give for NC(=O)c1cc[n+](CC2=C(C(=O)O)N3C(=O)[C@@H](NC(=O)[C@@H](c4ccccc4)S(=O)(=O)[O-])[C@H]3SC2)cc1 here?
**A.** 0.8

**Q.** For O=C1NC(c2cccc([N+](=O)[O-])c2)=CCN1c1ccccc1O, which fold change permeability is on record?
**A.** 0.9

**Q.** For COC(=O)C1=C(C)NC(C)=C([N+](=O)[O-])C1c1ccccc1C(F)(F)F (stereo not drawn), which fold change permeability is on record?
**A.** 1.1

**Q.** With Cc1ccc(S(=O)(=O)/C=C/C#N)cc1 as the compound, how does the fold change permeability read?
**A.** 1.1

**Q.** For O=C(NCCN1CCOCC1)c1ccc(Cl)cc1, which fold change permeability is on record?
**A.** 0.8

**Q.** With CCC(C)N(C)C(=O)c1cc2ccccc2c(-c2ccccc2Cl)n1 (stereo not drawn) as the compound, how does the fold change permeability read?
**A.** 0.9

**Q.** For CC1CNc2c(cccc2S(=O)(=O)N[C@@H](CCCN=C(N)N)C(=O)N2CC[C@@H](C)C[C@@H]2C(=O)O)C1 (stereo partly drawn), which fold change permeability is on record?
**A.** 0.9

**Q.** For O=C(CCCN1CCC(O)(c2cccc(C(F)(F)F)c2)CC1)c1ccc(F)cc1, which fold change permeability is on record?
**A.** 1.6 (active)

**Q.** For CCCC(CCC)C(=O)OC1CC2CCC(C1)[N+]2(C)C (stereo not drawn), which fold change permeability is on record?
**A.** 0.9

**Q.** Which fold change permeability does the source give for CC(=O)N=c1sc(S(N)(=O)=O)nn1C here?
**A.** 1.4 (active)

**Q.** For OC[C@H]1NC[C@@H](O)[C@@H]1O, which fold change permeability is on record?
**A.** 1

**Q.** Which fold change permeability does the source give for CCc1ccc(/C=C2/SC(=S)NC2=O)cc1 here?
**A.** 1.4 (active)

**Q.** For Fc1ccc(CN(C2=NCCN2)c2c(Cl)cccc2Cl)cc1, which fold change permeability is on record?
**A.** 1.1

**Q.** With Nc1ncnc2c1ncn2C1CCCC1 as the compound, how does the fold change permeability read?
**A.** 0.9

**Q.** Which fold change permeability does the source give for CC(C(=O)O)c1ccc(C(=O)c2cccs2)cc1 (stereo not drawn) here?
**A.** 0.8

**Q.** With N[C@H](C(=O)O)[C@H](O)C(=O)O as the compound, how does the fold change permeability read?
**A.** 0.9

**Q.** Which fold change permeability does the source give for CN1CCN(C2=Nc3cc(Cl)ccc3Nc3ccccc32)CC1 here?
**A.** 1.2

**Q.** With CCN(CC)CCOC(=O)c1ccc(N)cc1 as the compound, how does the fold change permeability read?
**A.** 0.8

**Q.** For C=C(C)C1CC=C(C(=O)O)CC1 (stereo not drawn), which fold change permeability is on record?
**A.** 0.9

**Q.** Which fold change permeability does the source give for CCn1c(=O)[nH]c2cc(Cl)c(Cl)cc21 here?
**A.** 0.7 (active)

**Q.** For CC(=O)C(C)=O, which fold change permeability is on record?
**A.** 1.1

**Q.** For N=C(N)N1CCc2ccccc2C1, which fold change permeability is on record?
**A.** 1.3 (active)

**Q.** Which fold change permeability does the source give for C[C@H](NC[C@H](O)CP(=O)(O)Cc1ccccc1)c1ccc(Cl)c(Cl)c1 here?
**A.** 1.1

**Q.** With CCCCC[C@H](CC(=O)NO)C(=O)N[C@H](C(=O)N1CCC[C@H]1CO)C(C)C as the compound, how does the fold change permeability read?
**A.** 1.2

**Q.** With Cc1ccc(C2Nc3ccccc3C(=O)N2c2ccccc2)s1 (stereo not drawn) as the compound, how does the fold change permeability read?
**A.** 1.3 (active)

**Q.** With CCN1CCCC1CNC(=O)c1cc(S(=O)(=O)CC)c(N)cc1OC (stereo not drawn) as the compound, how does the fold change permeability read?
**A.** 0.7 (active)

**Q.** For C[N+](C)(C)CC=O, which fold change permeability is on record?
**A.** 1.1

**Q.** For C=CCc1ccccc1OCC(O)CNC(C)C (stereo not drawn), which fold change permeability is on record?
**A.** 1.2

**Q.** Which fold change permeability does the source give for C[C@@H](N)C1CCC(C(=O)Nc2ccncc2)CC1 (stereo partly drawn) here?
**A.** 1.2

**Q.** With CC(=O)CCCCn1c(=O)c2c(ncn2C)n(C)c1=O as the compound, how does the fold change permeability read?
**A.** 1

**Q.** Which fold change permeability does the source give for NNCCc1ccccc1 here?
**A.** 1.1

**Q.** Which fold change permeability does the source give for CN1CC(=O)NC1=NC(=O)Nc1cccc(Cl)c1 here?
**A.** 0.7 (active)

**Q.** For CCN1C(=O)C=CC1=O, which fold change permeability is on record?
**A.** 1

**Q.** With CC(=O)Oc1cc(C(C)C)c(OCCN(C)C)cc1C as the compound, how does the fold change permeability read?
**A.** 0.8

**Q.** For O=C(/C=C/c1ccc(O)c(O)c1)OCCc1ccccc1, which fold change permeability is on record?
**A.** 1

**Q.** For Cc1ccc(Cl)c(Nc2ccccc2C(=O)O)c1Cl, which fold change permeability is on record?
**A.** 1.3 (active)

**Q.** With O=C(O)c1cccnc1C(=O)O as the compound, how does the fold change permeability read?
**A.** 1.1

**Q.** With N#Cc1c2nc3ccccc3nc2n2ccc(NC(=O)c3cccs3)cc12 as the compound, how does the fold change permeability read?
**A.** 1.2

**Q.** With C[C@H](NCCc1ccc(O)cc1)[C@H](O)c1ccc(O)cc1 as the compound, how does the fold change permeability read?
**A.** 0.7 (active)

**Q.** Which fold change permeability does the source give for O=C(O)/C=C1\CCCc2ccccc2C1O (stereo not drawn) here?
**A.** 0.8

**Q.** With NO as the compound, how does the fold change permeability read?
**A.** 1.1

**Q.** Which fold change permeability does the source give for CN(C)c1ccccc1CN1CCCN(Cc2ccccc2N(C)C)C1c1ccncc1 here?
**A.** 1.1

**Q.** For Oc1ccc(/C=C/c2cc(O)cc(O)c2)cc1, which fold change permeability is on record?
**A.** 1.7 (active)

**Q.** Which fold change permeability does the source give for CN(C)CCc1c[nH]c2ccc(Cn3cncn3)cc12 here?
**A.** 1

**Q.** Which fold change permeability does the source give for CC(=O)/C=C1\C(=O)N(C)c2ccccc21 here?
**A.** 1.2

**Q.** For Oc1cc(O)cc(/C=C/c2ccc(O)c(O)c2)c1, which fold change permeability is on record?
**A.** 0.7 (active)

**Q.** For Cc1ccc(S(=O)(=O)NC(=O)NN2CCCCCC2)cc1, which fold change permeability is on record?
**A.** 1

**Q.** For Cc1cccc(Nc2ccccc2C(=O)O)c1, which fold change permeability is on record?
**A.** 0.9

**Q.** Which fold change permeability does the source give for N=C(N)SCCc1cnc[nH]1 here?
**A.** 0.7 (active)

**Q.** Which fold change permeability does the source give for CC(C)(CN1C(=O)C(Cl)=C(Cl)C1=O)CN1C(=O)C(Cl)=C(Cl)C1=O here?
**A.** 1.1

**Q.** For COC(=O)[C@@H](N)Cc1ccc(O)c(O)c1, which fold change permeability is on record?
**A.** 1

— PubChem BioAssay
